Screening data as filed in PubChem BioAssay.
BRCA1 expr up: BRCA1 expression activation. actives 1.1% (n = 380,000). MCF7-BRCA1-FFLuc reporter, luminescence, 48 h; response scale: scaled: vehicle 0%, 10 µM genistein 100%. Potency, µM (titrated, usually from 46.1 µM), without a hit: at the top dose activation, actives largely listed as activators; further: potency means the concentration at half of the fitted maximal effect; nearly all actives have a fitted effect of over 80% in size
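Compounds are tested at multiple concentrations on MCF7 BRCA1-luciferase reporter cells seeded at 2000 per well; after 48 h, a single luminescence end-point is taken and curves fitted to the normalized data.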
Giardia killer: kills Giardia lamblia; Giardia lamblia trophozoite viability; actives 0.15% (n = 340,000); AID 540267; activity change, % at 7.66 µM, hits read low; in the data active means activity change below about -80%; inconclusive means between about -30% and that limit;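 further: parasites exposed to compound for two days anaerobically before the ATP read; on the % scale 0 is the no-effect control and ±100 the full control effect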
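Anaerobic 48 hrs incubation at 37 deg C of 100 trophozoites/well with test compounds; ATPLite 1-Step luminescence, 15-30 min RT, reports cellular ATP as viability.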
RORg inh: inhibitors of mouse ROR gamma transcriptional activity; Potency, µM (series often up to 53.6 µM), for inactives: at the highest dose activity change, negative = inhibition, most hits filed as inhibitors; P51450; Drosophila S2 Gal4-RORgamma UAS-luciferase reporter, 20 h; actives 5.4% (n = 310,000); further: potency means the concentration at half of the fitted maximal effect; on the % scale 0 is the no-effect control and ±100 the full control effect; nearly all actives have a fitted effect of over 60% in size
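Stable Schneider cell line, Gal4 DNA-binding domain fused to ROR gamma, UAS-luciferase. Cmpd 1 hr RT → CuSO4 700 uM final → 20 hr RT → luciferase reagent 10 min → luminescence.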
ELG1 repair inh: inhibitors of ELG1-dependent DNA repair in HEK293T cells | HEK293T ELG1-luciferase reporter, luminescence, 16 h; DNA damage induced by 5-fluorouridine | Potency, µM (series often up to 46.1 µM), inactives show top-dose activity change, negative = inhibition, hits mostly inhibitors | actives 2.3% (n = 330,000); further: potency means the concentration at half of the fitted maximal effect; on the % scale 0 is the no-effect control and ±100 the full control effect; nearly all actives have a fitted effect of over 55% in size
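5-Fluorouridine DNA damage + compound/DMSO, 2,000 cells/well, 16 h, 37 °C/5% CO2. ONE-Glo, 30 min RT, luminescence. Readout = decrease in reporter signal.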
Gal4-VP16 FLuc: inhibits Gal4-VP16 luciferase reporter, ROR gamma counter-screen | Drosophila S2 Gal4-VP16 UAS-luciferase, luminescence, 20 h | Potency, µM (highest dose often 53.6 µM), for the others: top-dose activity, negative = inhibition, usual class: inhibitors | actives 3.5% (n = 310,000);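 further: Gal4-VP16 expression switched on by copper sulfate through the metallothionein promoter; potency means the concentration at half of the fitted maximal effect; on the % scale 0 is the no-effect control and ±100 the full control effect; nearly all actives have a fitted effect of over 50% in size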
p53 reactivator: mutant p53 re-activation in reporter cells | H1299 p53-A138V BP100-luciferase reporter, luminescence, 24 h | Potency, µM (top dose mostly 92.2 µM), inactives show at the top dose activity change, positive = activation, actives largely listed as activators | actives 0.063% (n = 320,000) | AID 504706; further: potency means the concentration at half of the fitted maximal effect; % of control where 0% means no effect; nearly all actives have a fitted effect of over 45% in size
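p53-null H1299 cells stably carrying temperature-sensitive p53-A138V and a BP100-luciferase reporter were pinned with compounds (4-point, 1:5 series) and held 24 hrs at 37 deg C. Luminescence was read 10 min after detection reagent.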
ELG1 FLuc counter: luciferase inhibition in cell-free luciferin readout for ELG1 hits; shares compounds with ELG1 repair inh; cell-free firefly luciferase luminescence counter-screen, ViewLux; Potency, µM (top dose mostly 46.1 µM), without a hit: at the top dose activity change, negative = inhibition, hits mostly inhibitors; actives 3% (n = 350); AID 624247; further: potency means the concentration at half of the fitted maximal effect; on the % scale 0 is the no-effect control and ±100 the full control effect
ELG1-Luc inh: human ELG1 repair inhibition, luciferase-tagged ELG1 confirmation | HEK293T ELG1-luciferase levels, luminescence; cells co-treated with 5-fluorouridine | actives 68% (n = 670) | shares compounds with ELG1 repair inh | Potency, µM (highest dose often 46.1 µM), inactives show at the top dose activity change, negative = inhibition, usual class: inhibitors; further: potency means the concentration at half of the fitted maximal effect; on the % scale 0 is the no-effect control and ±100 the full control effect; nearly all actives have a fitted effect of over 55% in size
ELG1-Luc MMS: confirmation of human ELG1 repair inhibitors, MMS stimulated. shares compounds with ELG1 repair inh. HEK293T luciferase-tagged ELG1 level, MMS stimulated. Potency, µM (titrated, usually from 46.1 µM), inactives show at the highest dose activity change, negative = inhibition, actives largely listed as inhibitors. actives 53% (n = 670). AID 624249; further: potency means the concentration at half of the fitted maximal effect; on the % scale 0 is the no-effect control and ±100 the full control effect; nearly all actives have a fitted effect of over 60% in size
ELG1 5-FU: confirmation of ELG1 repair inhibitors: viability with 5FU | shares compounds with ELG1 repair inh | cell viability with 5-FU, ELG1-dependent repair | Potency, µM (top dose mostly 46.1 µM), without a hit: top-dose activity change, negative = viability loss, actives largely listed as cytotoxic | 670 tested, under 10 active | AID 624250;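 further: ELG1-luc HEK293T cells cotreated with 5-fluorouridine at 10 µM final; potency means the concentration at half of the fitted maximal effect; viability measured 16 h after compound addition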
ELG1 MMS viab: confirmation of ELG1 repair inhibitors: viability with MMS; Cell viability with MMS, ELG1-dependent DNA repair; shares compounds with ELG1 repair inh; actives 33% (n = 670); Potency, µM (top dose mostly 46.1 µM), for inactives: top-dose activity change, negative = viability loss, actives largely listed as cytotoxic; AID 624251;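 further: ELG1-luc HEK293T cells co-treated with 10 µM MMS; potency means the concentration at half of the fitted maximal effect; viability read 16 h after compound addition; on the % scale 0 is the no-effect control and ±100 the full control effect; nearly all actives have a fitted effect of over 60% in size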
ELG1 unstim viab: counter-screen for ELG1 repair inhibitors: unstimulated cell viability; shares compounds with ELG1 repair inh; cell viability counter-screen, unstimulated, luminescence; Potency, µM (series often up to 45.9 µM), without a hit: top-dose activity change, negative = loss of viability, most hits filed as cytotoxic; actives 8% (n = 900);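 further: potency means the concentration at half of the fitted maximal effect; compound exposure lasted 16 hours before reading; on the % scale 0 is the no-effect control and ±100 the full control effect; nearly all actives have a fitted effect of over 55% in size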
FLuc enzyme: firefly luciferase inhibition counter-screen; purified firefly luciferase, luminescence counter-screen; shares compounds with ELG1 repair inh; actives 10% (n = 350); Potency, µM (doses to about 57.5 µM), inactives show at the highest dose activity, negative = inhibition, actives largely listed as inhibitors; further: potency means the concentration at half of the fitted maximal effect; on the % scale 0 is the no-effect control and ±100 the full control effect
* hit, by the source's call; ? = inconclusive; . = no result shown; [ ] = dose if it differs, or a comment. The list is not random: actives were taken first. Their share in the collection is about 7.6%. Unless noted, the call rests on the fitted dose curve; in most records, active means well fitted curve in the direction sought with a large enough effect; inconclusive means small, poorly fitted or top-dose-only effect, or another doubt; inactive means no such curve, though single readings can be large; an effect the other way counts as inactive or inconclusive.

SMILES	BRCA1 expr up	Giardia killer	RORg inh	ELG1 repair inh	Gal4-VP16 FLuc	p53 reactivator	ELG1 FLuc counter	ELG1-Luc inh	ELG1-Luc MMS	ELG1 5-FU	ELG1 MMS viab	ELG1 unstim viab	FLuc enzyme
O=C(CSc1nc2ccc(Nc3nc(N4CCOCC4)nc(N4CCOCC4)n3)cc2s1)Nc1ccccc1Cl	-47%	3	?	2.9µM*	?	7%	?	4µM*	-13%	?	0%	-7%	-1%
Oc1c(Br)cc2oc3c(c2c1CNCc1ccccc1)CCCC3	-35%	30	?	-20%	?	1%	.	.	.	.	.	.	.
CCCC(=O)Nc1nc(C(=O)OCC)cs1	44%	-21	14%	29%	-7%	4%	.	.	.	.	.	.	.
O=C(CCc1nc2ccccc2n1-c1ccccc1)NCCO	3%	-28	18%	1%	1%	-2%	.	.	.	.	.	.	.
CC(=O)c1ccc(NC(=O)CCc2nnc3ccc(N4CCC5(CC4)OCCO5)nn23)cc1	78%	-8	25%	?	?	?	.	.	.	.	.	.	.
COc1ccc(C(CNC(=O)COc2ccc(F)cc2Br)N2CCCC2)cc1 (stereo not drawn)	-27%	10	1%	9%	?	-2%	.	.	.	.	.	.	.
C/C(CC(=O)Nc1cccc(C(F)(F)F)c1)=N\NC(=O)Cc1ccccc1	-17%	6	?	5%	2%[10 µM]	1%	.	.	.	.	.	.	.
COc1cc(-c2cc(C(F)(F)F)n3ncc(C(=O)O)c3n2)cc(OC)c1OC	14%	-3	-3%	4.1µM*	2%	-1%	.	7.1µM*	10%	?	?	12%	.
COc1ccc(NC(=O)C2CCN(c3ncnc4c3nc3n4CCCCC3)CC2)c(OC)c1	8%	3	27%	4.6µM*	-2%	16%	?	7.9µM*	32µM*	?	?	?	-9%
Cc1cccc(C(=O)OCC(=O)N2CCCCCC2)c1O	?	-8	.	?	.	?	.	.	.	.	.	?	.
C=CCCc1ccc(C#N)c(SCc2c(C(=O)OCC)c3cc(OC(C)=O)c(Br)cc3n2C)n1	-70%	32	-13%	2.3µM*	-6%	-29%	10%	?	2.8µM*	3%	4µM*	?	3%
N#C/C(=C(/O)c1ccc([N+](=O)[O-])s1)c1nc2ccccc2[nH]1	-9%	?	-40%	2.1µM*	-25%	1%	.	?	0.79µM*	-10%	0.89µM*	?	.
CC(=O)c1ccc(NC(=O)c2ccc(S(=O)(=O)c3ccccc3)cc2)cc1	-11%	28	32%	?	7%	5%	.	.	.	.	.	.	.
NC(=O)c1ccc(NC(=O)C2CCCO2)cc1 (stereo not drawn)	27%	10	7%	0%	7%	-4%	.	.	.	.	.	.	.
Cc1ccc(-c2noc(CCC(=O)NCC3CCCO3)n2)cc1 (stereo not drawn)	-1%	26	-3%	1%	-6%	8%	.	.	.	.	.	.	.
Cc1nc(Nc2nc(CSc3ccc(Cl)cc3)cc(=O)[nH]2)nc2ccccc12	-29%	-4	-2%	-12%	-4%	-9%	.	.	.	.	.	.	.
O=C(CSc1nnc(C2COc3ccccc3O2)o1)NC1CCCCC1 (stereo not drawn)	-7%	13	3%	?	-1%	6%	.	.	.	.	.	.	.
COc1ccccc1-c1nc2c(c(SCC(=O)N3CCCCC3)n1)Cc1c(CO)cnc(C)c1O2	-42%	7	1%	8.2µM*	-13%	-9%	-49%	10µM*	?	?	?	?	-6%
NC(=O)c1ccsc1NC(=O)COC(=O)Cc1cccc2ccccc12	5%	10	-28%	1.6µM*	4.5µM*	-1%	.	?	0.63µM*	0%	1.3µM*	?	.
COC(=O)c1ccc(C(=O)NC2CCSc3ccccc32)cc1 (stereo not drawn)	-3%	-8	0%	?	3%	-2%	.	.	.	.	.	.	.
Cc1onc(-c2ccccc2Cl)c1C(=O)Nc1cccnc1	0%	-7	?	1%	-23%	5%	.	.	.	.	.	.	.
N#Cc1cc2cc3c(cc2nc1SCC(=O)N1CCOCC1)OCCO3	-42%	-18	2%	?	-3%	?	-13%	.	.	.	.	?	?
Cc1cccc(NC(=O)C2CCN(c3ncnc4c3nc3n4CCCCC3)CC2)n1	7%	-16	?	1.8µM*	-18%	7%	5%	5µM*	?	?	-11%	?	-5%
COc1ccccc1C(=O)C(=O)c1ccccc1OC	-17%	11	.	.	.	.	.	.	.	.	.	.	.
O=C(CCN1C(=O)NC2(CCCC2)C1=O)Nc1ccc(-c2nc3ccccc3s2)cc1	-35%	6	.	?	.	.	120%	.	.	.	.	?	3.7µM*
CCOC(=O)C1CCCN(CC(=O)c2ccc(F)cc2)C1 (stereo not drawn)	-16%	-4	-1%	-5%	-6%	4%	.	.	.	.	.	.	.
CCc1c(C)nc2ccc(Br)cc2c1SCCC#N	-10%	10	14%	4.1µM*	-9%	2%	.	7.1µM*	16µM*	15%	?	-12%	.
